Assay results from PubChem BioAssay.
Activity calls are given as the source filed them.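 How the source made its calls, unless noted: active means superoxide response below 65% of plate, a cut near 3 SD across the whole screen; inactive means the rest.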

What was measured:
[1] = inhibitors of CD8+ T cell-vesicle binding, pilot screen, LFA-1/ICAM-1 modulator project, MLPCN validation set, flow cytometry (AID 2523;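 active means response below a set limit, under 55% cells CD8-positive and vesicle-bound, and CD8 cells' 90th-percentile brightness under 279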;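 on vesicle binding response: mean PE anti-B7-1 fluorescence of CD8+ cells relative to row control; 100% = QL9-loaded vesicles with DMSO vehicle in the same plate row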); details: 2C mouse CD8+ T cells, at 7 µM, stronger effect = lower value; double positive events: measured here: CD8+/vesicle+ event percentage
[2] = target: Integrin beta-1 (Homo sapiens) + Integrin alpha-4 (Homo sapiens) (UniProt P13612+P05556); assay: inhibition of HUTS-21 binding to VLA-4, pilot screen, VLA-4 allosteric modulator project, U937 cells, HUTS-21 mAb, flow cytometry, validation set (AID 2674;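 active means inhibition above 50%, about 3 SD of the validation set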;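 further: antibody binding induced by the VLA-4 ligand LDV present at three times its Kd; 0% = LDV ligand with antibody and no compound and 100% = antibody without LDV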); details: HUTS-21 LIBS mAb binding, at 6.7 µM, stronger effect = higher value, binding induced by LDV ligand
[3] = superoxide lowering in aged yeast cells, pilot screen, validation compound set (AID 2706);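 further: yeast exposed to compound for one week at 30 degrees C before staining; 100% = mean of all compound wells on the same plate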; details: S. cerevisiae aging, superoxide DHE fluorescence; at 10 µM, stronger effect = lower value
[4] = target: Beta-adrenergic receptor kinase 1 (Homo sapiens) (UniProt P25098); assay: GRK2 binders displacing RNA aptamer, biochemical, validation, human GRK2, bead flow cytometry (AID 488806;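 active means aptamer binding inhibition above 30%, about 3 SD of noise from non-fluorescent compounds; inactive means inhibition at or below 30%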); details: bead-bound GRK2, FAM-aptamer displacement, at 10 µM, stronger effect = higher value
[5] = target: Beta-2 adrenergic receptor (Homo sapiens) (UniProt P07550); assay: beta2AR agonists driving receptor internalization, pilot screen, cell-based, FAP fluorogen, flow cytometry, validation set (AID 504459;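 active means percent response above 42, roughly 3 SD of non-fluorescent test compounds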;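 further: agonist-driven loss of surface beta2AR via internalization measured by FAP dye flow cytometry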); details: Am2.2-beta2AR cells, FAP surface receptor flow cytometry; at 10 µM; stronger effect = higher value
[6] = target: AP-2 complex subunit beta (Homo sapiens) (UniProt P63010); assay: inhibitors of arrestin peptide binding to AP2, pilot screen, biochemical, validation set, GST-AP2 beads, flow cytometry (AID 504541;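 active means inhibition above 54%, about 3 SD of non-fluorescent compounds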;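 further: AP2 carries R879A mutation and is captured from E. coli lysate; bead-bound FITC arrestin peptide fluorescence measuring arrestin peptide binding to AP2; 0% = DMSO wells and 100% = excess unlabeled arrestin peptide control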); details: FITC arrestin peptide, at 10 µM, stronger effect = higher value, AP2 beta2 appendage fragment, R879A mutant
[7] = yeast V-ATPase proton transport modulators, S. cerevisiae, pHLuorin, HTS validation (AID 504600; in the data active means response above about 15%;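 further: plate controls were DMSO for no effect and reference compound for full effect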); details: S. cerevisiae pHLuorin cytosolic pH, at 10 µM, stronger effect = higher value
[8] = system: anti-desmoglein-3 scFv antibody binding to human DSG3; assay: inhibitors of anti-DSG3 scFv binding to DSG3, pilot screen, biochemical, validation compound set, bead-based, flow cytometry (AID 588368;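 active means binding below the plate cutoff, the plate median minus 3 SD, with a reading above zero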;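 further: signal is the median channel fluorescence of bead-bound GFP antibody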); details: Protein G beads, DSG3-Fc, scFv-GFP binding, at 10 µM, stronger effect = lower value
[9] = inhibitors of fungal efflux pumps CDR1, CDR2, MDR1, pilot screen, validation compound set, multiplex, phenotypic (AID 588506;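 active means efflux inhibition above 0.42, the validation set average plus 4 SD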;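 further: Nile Red retained in cells so higher fluorescence means more efflux inhibition; 0 = negative control wells and 1 = enniatin B 25 µM full block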); details: S. cerevisiae pump-expressing triplex, Nile Red efflux flow cytometry; at 10 µM; stronger effect = higher value; the pumps come from Candida albicans
[10] = target: ATP-binding cassette sub-family B member 6 (Homo sapiens) (UniProt Q9NP58); assay: ABCB6 transporter inhibitors, pilot screen, K562-ABCB6 cells, flow cytometry, validation set (AID 588550;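 active means inhibition above the screen-wide mean plus 3 SD, about 51%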;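 further: 0% = DMSO wells and 100% = benzethonium chloride 70 µM positive control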); details: K562-ABCB6 porphyrin accumulation, 1 h, at 10 µM, stronger effect = higher value
[11] = promoters of myeloid differentiation in arrested cells, primary screen, cell-based, GFP/MAC1 double positive, flow cytometry, validation set (AID 588685;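 active means differentiation response of at least 50%, scaled between solvent and reference control, from cells with both markers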;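 further: compound exposure lasts four days before antibody staining and flow analysis; 0% = DMSO wells and 100% = 5 µM fulvestrant positive control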); details: ER-HoxA9 marrow cells, stronger effect = higher value, normalized: vehicle 0, fulvestrant 100

Chain of AP-2 complex subunit beta (Homo sapiens) (P63010 whole entry, looked up, the tested form may be a part, one chain of several): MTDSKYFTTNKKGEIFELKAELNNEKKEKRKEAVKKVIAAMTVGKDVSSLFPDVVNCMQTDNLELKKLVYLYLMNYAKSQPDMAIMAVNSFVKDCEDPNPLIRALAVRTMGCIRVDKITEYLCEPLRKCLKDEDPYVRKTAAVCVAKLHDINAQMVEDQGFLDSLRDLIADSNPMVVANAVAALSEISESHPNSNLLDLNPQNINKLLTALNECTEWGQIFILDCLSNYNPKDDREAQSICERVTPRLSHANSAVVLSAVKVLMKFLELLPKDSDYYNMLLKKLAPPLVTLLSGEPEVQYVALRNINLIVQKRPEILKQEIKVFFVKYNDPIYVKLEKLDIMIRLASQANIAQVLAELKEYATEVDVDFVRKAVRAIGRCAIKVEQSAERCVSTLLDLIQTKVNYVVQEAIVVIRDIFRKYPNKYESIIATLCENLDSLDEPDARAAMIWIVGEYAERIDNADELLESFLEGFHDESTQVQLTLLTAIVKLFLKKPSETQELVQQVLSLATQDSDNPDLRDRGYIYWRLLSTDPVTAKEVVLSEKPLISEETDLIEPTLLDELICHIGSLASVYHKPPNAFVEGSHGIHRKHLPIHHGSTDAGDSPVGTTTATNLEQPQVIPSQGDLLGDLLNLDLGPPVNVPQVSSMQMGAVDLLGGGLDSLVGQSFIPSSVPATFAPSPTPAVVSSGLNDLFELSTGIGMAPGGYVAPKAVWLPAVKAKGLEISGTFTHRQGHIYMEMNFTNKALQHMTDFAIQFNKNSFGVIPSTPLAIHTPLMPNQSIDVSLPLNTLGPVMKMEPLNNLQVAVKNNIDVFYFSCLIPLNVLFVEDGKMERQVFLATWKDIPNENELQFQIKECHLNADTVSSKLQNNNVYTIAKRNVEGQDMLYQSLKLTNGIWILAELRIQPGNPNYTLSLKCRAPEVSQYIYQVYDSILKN
Chain of ATP-binding cassette sub-family B member 6 (Homo sapiens) (Q9NP58 whole entry, looked up): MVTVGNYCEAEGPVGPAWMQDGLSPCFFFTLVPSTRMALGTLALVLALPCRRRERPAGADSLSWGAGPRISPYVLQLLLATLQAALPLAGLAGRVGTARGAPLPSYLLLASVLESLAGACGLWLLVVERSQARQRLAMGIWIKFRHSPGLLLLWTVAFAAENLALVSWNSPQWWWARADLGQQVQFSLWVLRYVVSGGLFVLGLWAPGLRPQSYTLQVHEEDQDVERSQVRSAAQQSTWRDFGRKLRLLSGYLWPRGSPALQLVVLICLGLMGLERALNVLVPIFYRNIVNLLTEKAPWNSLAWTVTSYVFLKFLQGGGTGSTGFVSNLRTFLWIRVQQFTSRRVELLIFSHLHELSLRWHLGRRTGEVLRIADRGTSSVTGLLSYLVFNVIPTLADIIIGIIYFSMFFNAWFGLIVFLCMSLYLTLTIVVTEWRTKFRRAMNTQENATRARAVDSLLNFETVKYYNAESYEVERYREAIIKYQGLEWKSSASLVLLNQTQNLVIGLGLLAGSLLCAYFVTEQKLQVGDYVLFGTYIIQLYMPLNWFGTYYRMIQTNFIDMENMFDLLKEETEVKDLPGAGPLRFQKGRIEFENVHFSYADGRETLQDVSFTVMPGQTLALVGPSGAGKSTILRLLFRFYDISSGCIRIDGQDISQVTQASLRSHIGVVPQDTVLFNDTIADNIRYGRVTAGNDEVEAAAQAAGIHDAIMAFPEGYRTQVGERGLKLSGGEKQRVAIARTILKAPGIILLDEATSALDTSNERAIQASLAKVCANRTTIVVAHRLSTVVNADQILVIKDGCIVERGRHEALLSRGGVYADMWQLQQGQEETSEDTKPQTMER
Chain of Integrin beta-1 (Homo sapiens) + Integrin alpha-4 (Homo sapiens) (P05556 whole entry, looked up): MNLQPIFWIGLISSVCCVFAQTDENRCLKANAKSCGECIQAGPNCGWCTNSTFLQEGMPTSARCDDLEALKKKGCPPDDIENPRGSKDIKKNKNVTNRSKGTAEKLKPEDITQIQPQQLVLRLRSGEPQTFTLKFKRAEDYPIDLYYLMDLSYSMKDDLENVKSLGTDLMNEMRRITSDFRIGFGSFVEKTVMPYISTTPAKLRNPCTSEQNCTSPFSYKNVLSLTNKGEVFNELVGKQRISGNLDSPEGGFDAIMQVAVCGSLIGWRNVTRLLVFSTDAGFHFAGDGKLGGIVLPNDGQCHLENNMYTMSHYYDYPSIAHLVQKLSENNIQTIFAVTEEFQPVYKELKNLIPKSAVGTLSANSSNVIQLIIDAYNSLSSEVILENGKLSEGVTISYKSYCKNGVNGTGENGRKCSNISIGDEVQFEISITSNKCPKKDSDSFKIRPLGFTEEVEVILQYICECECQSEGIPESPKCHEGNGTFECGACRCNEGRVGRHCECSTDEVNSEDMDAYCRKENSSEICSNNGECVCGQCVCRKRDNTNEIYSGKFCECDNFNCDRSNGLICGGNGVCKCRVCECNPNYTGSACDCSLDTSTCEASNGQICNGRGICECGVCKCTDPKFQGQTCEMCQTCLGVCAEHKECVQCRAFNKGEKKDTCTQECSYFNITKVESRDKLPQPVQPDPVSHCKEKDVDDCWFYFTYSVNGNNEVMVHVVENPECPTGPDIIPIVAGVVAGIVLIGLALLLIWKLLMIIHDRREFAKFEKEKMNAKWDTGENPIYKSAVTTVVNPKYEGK
Chain of Integrin beta-1 (Homo sapiens) + Integrin alpha-4 (Homo sapiens) (P13612 whole entry, looked up): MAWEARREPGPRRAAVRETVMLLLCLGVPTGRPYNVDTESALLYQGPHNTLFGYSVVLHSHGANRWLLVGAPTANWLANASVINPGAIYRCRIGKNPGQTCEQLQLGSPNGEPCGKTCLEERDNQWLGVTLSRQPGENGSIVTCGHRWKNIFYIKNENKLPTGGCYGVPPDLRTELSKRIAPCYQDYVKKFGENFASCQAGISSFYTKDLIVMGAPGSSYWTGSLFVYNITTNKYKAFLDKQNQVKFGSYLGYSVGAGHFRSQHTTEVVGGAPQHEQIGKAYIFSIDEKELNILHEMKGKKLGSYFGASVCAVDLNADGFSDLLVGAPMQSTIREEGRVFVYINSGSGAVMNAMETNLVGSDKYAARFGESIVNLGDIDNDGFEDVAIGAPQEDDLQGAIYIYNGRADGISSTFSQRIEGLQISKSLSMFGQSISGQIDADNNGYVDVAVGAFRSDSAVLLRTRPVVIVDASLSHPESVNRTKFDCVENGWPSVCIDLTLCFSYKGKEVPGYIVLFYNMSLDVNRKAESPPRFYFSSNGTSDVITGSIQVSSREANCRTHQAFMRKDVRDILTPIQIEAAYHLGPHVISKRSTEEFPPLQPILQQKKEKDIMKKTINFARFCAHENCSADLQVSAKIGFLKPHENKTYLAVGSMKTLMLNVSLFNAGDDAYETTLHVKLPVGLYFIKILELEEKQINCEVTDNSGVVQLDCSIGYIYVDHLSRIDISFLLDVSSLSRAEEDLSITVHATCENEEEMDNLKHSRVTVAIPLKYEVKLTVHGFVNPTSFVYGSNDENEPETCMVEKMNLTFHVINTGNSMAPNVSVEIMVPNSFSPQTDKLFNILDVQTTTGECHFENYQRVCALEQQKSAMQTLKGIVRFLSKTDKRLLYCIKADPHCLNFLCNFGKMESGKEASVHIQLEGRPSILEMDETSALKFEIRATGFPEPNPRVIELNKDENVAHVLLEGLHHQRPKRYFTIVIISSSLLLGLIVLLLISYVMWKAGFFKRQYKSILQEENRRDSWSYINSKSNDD
Chain of Beta-2 adrenergic receptor (Homo sapiens) (P07550 whole entry, looked up): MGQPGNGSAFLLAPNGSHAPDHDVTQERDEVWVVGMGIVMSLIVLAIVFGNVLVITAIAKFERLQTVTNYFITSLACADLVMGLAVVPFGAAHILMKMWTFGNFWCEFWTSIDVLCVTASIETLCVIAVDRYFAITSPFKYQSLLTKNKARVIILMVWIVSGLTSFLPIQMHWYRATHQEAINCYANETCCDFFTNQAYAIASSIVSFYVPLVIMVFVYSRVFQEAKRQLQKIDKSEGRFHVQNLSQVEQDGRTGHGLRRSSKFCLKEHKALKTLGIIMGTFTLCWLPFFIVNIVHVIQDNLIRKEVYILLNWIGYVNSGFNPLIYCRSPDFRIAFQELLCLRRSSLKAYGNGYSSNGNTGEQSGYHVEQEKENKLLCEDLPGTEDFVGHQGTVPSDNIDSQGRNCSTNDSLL
Chain of Beta-adrenergic receptor kinase 1 (Homo sapiens) (P25098 whole entry, looked up): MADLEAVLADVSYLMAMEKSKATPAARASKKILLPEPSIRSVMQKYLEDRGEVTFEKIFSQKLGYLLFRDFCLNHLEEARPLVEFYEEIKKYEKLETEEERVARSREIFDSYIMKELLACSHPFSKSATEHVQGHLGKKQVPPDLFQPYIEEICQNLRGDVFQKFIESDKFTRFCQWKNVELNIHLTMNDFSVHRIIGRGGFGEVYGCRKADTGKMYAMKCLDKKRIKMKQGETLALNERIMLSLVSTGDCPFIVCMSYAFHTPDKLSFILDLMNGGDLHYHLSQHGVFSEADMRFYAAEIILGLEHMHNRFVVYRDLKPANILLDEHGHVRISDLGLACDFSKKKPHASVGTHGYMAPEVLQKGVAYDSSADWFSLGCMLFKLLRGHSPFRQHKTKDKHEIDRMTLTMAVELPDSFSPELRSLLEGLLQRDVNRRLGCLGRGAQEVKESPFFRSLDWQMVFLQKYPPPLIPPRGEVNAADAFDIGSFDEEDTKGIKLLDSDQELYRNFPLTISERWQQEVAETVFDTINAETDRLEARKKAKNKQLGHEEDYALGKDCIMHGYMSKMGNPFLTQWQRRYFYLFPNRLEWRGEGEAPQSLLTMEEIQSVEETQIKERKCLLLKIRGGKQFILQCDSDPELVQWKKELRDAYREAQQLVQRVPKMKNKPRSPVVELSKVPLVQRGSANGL

Row | SMILES | double positive events [1] [%] | vesicle binding response [1] | inhibition [2] | superoxide response (% of plate) [3] | aptamer binding inhibition [4] | response [5] | inhibition [6] | response [7] | binding (% of control) [8] | efflux inhibition (fraction of control) [9] | inhibition [10] | differentiation response [11]
1 | O=c1cc(-c2ccc3c(c2)OCCO3)oc2ccc(Cl)cc12 | 59 | 102% (inactive) | 2.93% (inactive) | 98.9% (inactive) | -1% (inactive) | -2.34% (inactive) | -6.8% (inactive) | 51.3% (active) | 74.9% (active) | 0.08 (inactive) | 27% (inactive) | -6.03% (inactive)
2 | CCSc1nc(O)c(C2OC(=O)c3c2ccc(OC)c3OC)c(=O)n1CC (centres undefined) | 69.4 | 289% (inactive) | -1.79% (inactive) | 86.4% (inactive) | 2% (inactive) | 15.5% (inactive) | -2.62% (inactive) | -1.36% (inactive) | 101% (inactive) | 0.12 (inactive) | 109% (active) | 20% (inactive)
3 | C[C@H](NC(=O)NCCc1ccccc1)C(=O)O | 58.1 | 252% (inactive) | 2.3% (inactive) | 104% (inactive) | 6% (inactive) | 0.08% (inactive) | -3.97% (inactive) | -4.57% (inactive) | 99.1% (inactive) | -0.13 (inactive) | 3% (inactive) | 4% (inactive)
4 | CCCC(=O)O[C@]1(C(=O)CO)CC[C@H]2[C@@H]3CCC4=CC(=O)CC[C@]4(C)[C@H]3[C@@H](O)C[C@@]21C | 56.4 | 901% (inactive) | -8.75% (inactive) | 105% (inactive) | -3% (inactive) | -0.28% (inactive) | 14.7% (inactive) | -3.44% (inactive) | 99.7% (inactive) | -0.2 (inactive) | 1% (inactive) | -3.67% (inactive)
5 | CCOC(=O)/C=C1\NC(C)(C)Cc2cc(OC)c(OC)cc21 | 59.2 | 271% (inactive) | 5.03% (inactive) | 102% (inactive) | 4% (inactive) | 9.33% (inactive) | -4.08% (inactive) | -1.95% (inactive) | 101% (inactive) | 0.08 (inactive) | 7% (inactive) | 31.2% (inactive)
6 | Cc1ccc(P(=O)(CSC(=N)N)c2ccc(C)cc2)cc1 | 60.2 | 155% (inactive) | 4.27% (inactive) | 95% (inactive) | 8% (inactive) | 1.61% (inactive) | 2.42% (inactive) | -0.71% (inactive) | 104% (inactive) | 0.3 (inactive) | 35% (inactive) | 4.2% (inactive)
7 | O=C(Cc1ccc(Br)cc1)c1ccc(O)cc1O | 58.3 | 228% (inactive) | -23.6% (inactive) | 97.7% (inactive) | -1% (inactive) | -3.21% (inactive) | -2.59% (inactive) | 1.13% (inactive) | 105% (inactive) | 0.09 (inactive) | 2% (inactive) | 12.3% (inactive)
8 | COC(=O)c1cc(OC)c(OC)cc1NC(=O)Nc1ccc(OC)cc1OC | 58.5 | 105% (inactive) | -14.5% (inactive) | 82% (inactive) | 0% (inactive) | 5.38% (inactive) | 11.9% (inactive) | -1.21% (inactive) | 100% (inactive) | -0.205 (inactive) | 7% (inactive) | 13% (inactive)
9 | CC1(C)O[C@@H]2C[C@H]3[C@@H]4CCC5=CC(=O)C=C[C@]5(C)[C@@]4(F)[C@@H](O)C[C@]3(C)[C@]2(C(=O)CO)O1 | 61.2 | 123% (inactive) | 0.25% (inactive) | 91.8% (inactive) | -1% (inactive) | 10.2% (inactive) | -3.89% (inactive) | -1.77% (inactive) | 107% (inactive) | -0.22 (inactive) | 2% (inactive) | 40.8% (inactive)
10 | O[C@@H](CNC[C@H](O)c1ccccc1)c1ccccc1 | 62.7 | 156% (inactive) | -27.7% (inactive) | 99.8% (inactive) | -3% (inactive) | 43.5% (active) | 9.85% (inactive) | 0.68% (inactive) | 102% (inactive) | 0.01 (inactive) | 1% (inactive) | 21.6% (inactive)
11 | C#CCN(C)Cc1ccccc1 | 66.2 | 248% (inactive) | -2.82% (inactive) | 102% (inactive) | 2% (inactive) | -26.9% (inactive) | -10.1% (inactive) | -1.24% (inactive) | 99.9% (inactive) | -0.04 (inactive) | 2% (inactive) | -8.93% (inactive)
12 | OCC1(CCOc2ccccc2)CCN(CCCn2cccn2)CC1 | 62.6 | 287% (inactive) | 11.9% (inactive) | 86.7% (inactive) | 0% (inactive) | 22.2% (inactive) | -9.04% (inactive) | 3.24% (inactive) | 101% (inactive) | -0.39 (inactive) | 4% (inactive) | 7.2% (inactive)
